Laboratory results as given in PubChem BioAssay (NCI).
Compounds without any hit were thinned out: in the full panel of roughly 83,000, 20% have a hit.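 How to read the values: 0–100, growth inhibition (40 = 60% inhibited); 0, no net growth; -100 to 0, cell death (-40 = 40% of starting cells died; -100 = all dead).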 Unmarked numbers belong to inactive results. Active and inactive are the calls of the source. How the source made its calls: active means growth percent below 10; inactive means the rest.

Experiments:
Assay in all cases: NCI-60 one-dose screen, 48 h (100 = growth as untreated, 0 = no growth, -100 = all killed)
Conditions in all cases: 10 µM
[1] = test system: SR leukemia
[2] = test system: RPMI-8226 leukemia
[3] = test system: OVCAR-8 ovarian
[4] = test system: OVCAR-5 ovarian
[5] = test system: OVCAR-4 ovarian
[6] = test system: SK-OV-3 ovarian
[7] = test system: IGROV1 ovarian
[8] = test system: OVCAR-3 ovarian
[9] = test system: HS 578T breast
[10] = test system: NCI/ADR-RES ovarian

| Structure (SMILES) | growth [1] | growth [2] | growth [3] | growth [4] | growth [5] | growth [6] | growth [7] | growth [8] | growth [9] | growth [10] |
| --- | --- | --- | --- | --- | --- | --- | --- | --- | --- | --- |
| O=C(CCC(C(=O)c1ccccc1)c1ccccc1)c1ccccc1 (stereo not given) | 25.5% | 64.9% | 95.3% | 88% | 91.2% | 74.3% | 79.3% | 72.3% | 80.1% | 38.3% |
| O=C(Nc1ccc(F)cc1)c1cc2ccccc2cc1O | 43.2% | 37.9% | 82.7% | 100% | 57.8% | 52.2% | 68.4% | 84.6% | 87.9% | 75.9% |
| COc1cc(-c2nn(-c3ccc(NC(=O)NCCCNC(=O)c4ccccc4)cc3)cc2-c2ccncc2)ccc1Cl | 20.2% | -3.49% (active) | 20.6% | 53% | 44.4% | 23.8% | 38.1% | 20.6% | 40% | 69.4% |
| N#Cc1cnn(C(=O)c2nn(-c3ccc(Cl)cc3)cc2O)c1N | -35.5% (active) | -37% (active) | 10.1% | 30.6% | 18.8% | 8.44% (active) | 12.5% | -0.517% (active) | 75.9% | 3.25% (active) |
| Cc1ccc(NCCNCC(C)(C)O)c2c(=O)c3ccc(Cl)cc3sc12 | -31.2% (active) | -12.9% (active) | 32.2% | 59.9% | 62.5% | 79.1% | 29.8% | -13.4% (active) | 50.4% | 45.9% |
| COc1cc(OC)c2c(=O)c(O)c(-c3ccccc3)oc2c1 | 40.1% | 68.9% | 61.9% | 89% | 65.3% | 81.1% | 78.8% | 68.4% | 88.9% | 65.9% |
| CCCCC(CC)CN=C(N)NC(N)=NCCCCCCN=C(N)NC(N)=NCC(CC)CCCC (stereo not given) | -67.4% (active) | -46.7% (active) | -71.6% (active) | -87.1% (active) | -57.2% (active) | -38% (active) | -66.8% (active) | -83.6% (active) | -52.6% (active) | 46.7% |
| Oc1ccc(/C=N/N=C2c3ccccc3-c3ccccc32)c(O)c1 | 54% | 72.8% | 84.5% | 77.1% | 60.4% | 84.7% | 71.2% | 83.5% | 93.7% | 72.9% |
| Cc1ccc(S(=O)(=O)N(C)CCCCCC(=O)O)cc1 | 101% | 113% | 103% | 101% | 106% | 112% | 99.4% | 106% | 108% | 98.6% |
| O=C1/C=C/[C@@H](O)[C@@H]2C[C@@H](O)C[C@H]2/C=C/CCC[C@H](C(F)(F)F)O1 | -5.34% (active) | -23.8% (active) | 2.07% (active) | 16.2% | 28.5% | 57.8% | 19.4% | -28% (active) | 38.5% | -9.43% (active) |
| COc1ccc(N(C)c2ncnc3occ(C)c23)cc1 | -36.1% (active) | -36.1% (active) | -21.9% (active) | 28.1% | 40.2% | 19.9% | -11.1% (active) | -39.9% (active) | 110% | -16.2% (active) |
| COc1ccc(-c2onc(N)c2-c2cc(OC)c3c(c2)OCO3)cc1 | 9.86% (active) | 26.7% | 39.3% | 51.3% | 61.9% | 38.7% | 41.5% | -1.21% (active) | 33.8% | -10.2% (active) |
| COc1ccc(C2CC(c3cc(OC)c(OC)c(OC)c3)=NN2)cc1 (stereo not given) | -35.1% (active) | -8.7% (active) | 100% | 97.9% | 84.9% | 81.5% | 62.6% | 35.1% | 104% | 68.3% |
| CCN(CC)CCOc1ccc2c(c1O)C(=O)c1ccccc1C2=O | 63.5% | 90.3% | 62.4% | 104% | 85.5% | 77.6% | 97.3% | 94.7% | 84.6% | 72% |
| CN(C)CCCOc1ccc(OCCCN(C)C)c2c1C(=O)c1ccccc1C2=O | 2.73% (active) | -20.6% (active) | 7.14% (active) | 8.93% (active) | 2.16% (active) | 13.8% | 3.65% (active) | 3.4% (active) | 23% | 96.1% |
| CNC(=O)c1c(I)c(NC(C)=O)c(I)c(C(=O)O)c1I | 104% | 110% | 103% | 113% | 111% | 104% | 115% | 111% | 110% | 103% |
| COC1OC(COS(=O)OC)C(O)C(O)C1OS(=O)OC (stereo not given) | 80% | 99.7% | 114% | 90.5% | 116% | 104% | 97.7% | 106% | 102% | 98.1% |
| CS(=O)(=O)c1nccc(-c2c(-c3cccc(OCCN4CCOCC4)c3)nc3sccn23)n1 | 78.3% | 47.8% | 92.1% | 96.6% | 76.8% | 84.9% | 80.2% | 94.8% | 88.7% | 93.3% |
| CCN(CC)CC(=O)N(CC)c1ccc(C)c(Cl)c1 | 82.3% | 97.2% | 94.4% | 104% | 107% | 93.1% | 101% | 102% | 100% | 102% |
| CCCC1(CN2c3ccccc3Sc3ccc(Cl)cc32)CCN(CC)C1 (stereo not given) | -50.1% (active) | -43.2% (active) | -41.2% (active) | 8.89% (active) | 28.3% | 21.7% | -42.7% (active) | 2.48% (active) | -22.8% (active) | 31.4% |
| O=C1Cc2cc(CCN3CCN(c4nsc5ccccc45)CC3)c(Cl)cc2N1 | 86% | 78.9% | 93.7% | 108% | 84.1% | 121% | 101% | 97.6% | 103% | 98.4% |
| CC(C)C[C@H](NC(=O)Cn1cccc(CNC(=O)c2ccccc2)c1=O)B(O)O | 16.4% | 0.606% (active) | 54.4% | 38.8% | 36.7% | 58.5% | 51.5% | -43.2% (active) | 16.6% | 103% |
| C[C@@H](O)[C@H]1C(=O)N2C(C(=O)O)=C(SCCN=CN)C[C@H]12 | -5.48% (active) | -3.62% (active) | -10.1% (active) | 3.52% (active) | -2.15% (active) | 2.23% (active) | -5.16% (active) | -15% (active) | 24.3% | -13.9% (active) |
| CC(C)(C)OC(=O)CC(S(=O)(=O)c1ccccc1)S(=O)(=O)c1ccccc1 | 77.9% | 99.3% | 101% | 98.8% | 107% | 101% | 114% | 48.3% | 102% | 107% |
| CCC(CC)n1c(C)cc(=O)n1C(CC)CC | 118% | 106% | 104% | 99.4% | 107% | 104% | 140% | 113% | 110% | 107% |
| COc1ccc(/C=C/C(=O)C(=O)/C=C/c2ccc(OC)c(OC)c2)cc1OC | 4.78% (active) | 3.5% (active) | 19.5% | 60.5% | 61.9% | 97.8% | 10.1% | 3.9% (active) | 31.5% | 71.7% |
| O=C1CSC(=S)N1/N=C/c1ccc(Cl)s1 | 98.2% | 97.4% | 106% | 97.6% | 119% | 92.6% | 100% | 104% | 112% | 97.5% |
